# Pf growth 48h: inhibits P. falciparum growth in the first generation, 48 h | P. falciparum luciferase growth in erythrocytes, 48 h | Potency, µM (series often up to 28.7 µM), inactives show top-dose activity change, negative = inhibition, actives largely listed as inhibitors | AID 504832 | actives 5.9% (n = 310,000)
#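 In quantitative HTS format, infected erythrocytes bearing luciferase-reporter parasites were treated for a single generation at 37 C. Luminescence after adding detection reagent served as the growth measure.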
# HCV inhibitor: HCV inhibition; Huh7.5.1 HCVcc-Cre infection, luciferase reporter, 44 h; Potency, µM (highest dose often 41.8 µM), without a hit: top-dose activity change, negative = inhibition, hits mostly inhibitors; actives 3.4% (n = 340,000); AID 651820
#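 Compounds are dispensed onto cells plated 4 h earlier at 1,000 per well, with HCVcc-Cre virus (about 0.5 moi) added next. Following 44 h of culture, luminescent signal is measured for 15 sec after 15 min with substrate at room temperature.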
# AMA1-RON2 inh: inhibitors of Plasmodium falciparum AMA1-RON2 interaction. AID 720542. actives 0.2% (n = 360,000). AlphaScreen AMA1-biotinylated RON2 peptide binding. Potency, µM (doses to about 58.2 µM), for inactives: at the highest dose activity change, negative = inhibition, most hits filed as inhibitors;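 further: 0% = vehicle wells and -100% = peptide control; nearly all actives have a fitted effect of over 45% in size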
#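 AMA1 (3D7) with his tag at 25 nM final met compounds first, then biotinylated RON2 peptide at 25 nM; detection used donor plus acceptor beads, 10 µg/mL apiece, read by AlphaScreen after 30 min at room temperature.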
# Pf growth 96h: P. falciparum growth inhibition at 96 hour, primary screen for plastid delayed-death inhibitors; actives 6.9% (n = 320,000); AID 504834; Potency, µM (highest dose often 28.7 µM), for the others: at the top dose activity change, negative = inhibition, usual class: inhibitors; P. falciparum luciferase reporter growth, 96 h
#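 P. falciparum expressing integrated firefly luciferase, in erythrocytes at 2% hematocrit, 0.05% parasitemia, incubated with compounds 96 h at 37 C, 5% CO2. Growth inhibition read as loss of luminescence; two-generation exposure targets delayed-death apicoplast inhibitors.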
# * marks the source's active call; other numbers are inactive results; ? = inconclusive; / = not tested or not shown; [ ] = remark or other dose. Only some compounds are listed: those with a hit (about 11% of all), similar ones and a draw of the others. The call rests on the fitted dose curve; in most records, active means well fitted curve in the direction sought with a large enough effect; inconclusive means small, poorly fitted or top-dose-only effect, or another doubt; inactive means no such curve, though single readings can be large; an effect the other way counts as inactive or inconclusive. Unless noted, on the % scale 0 is the no-effect control and ±100 the full control effect; potency means the concentration at half of the fitted maximal effect.
SMILES,Pf growth 48h,HCV inhibitor,AMA1-RON2 inh,Pf growth 96h
Cn1cc(/C=C/C(=O)N2CCCC(C(=O)c3cccc4ccccc34)C2)cn1 (centres undefined),-11%,-19%,-10%,54%
CCCCN1CC(N2CCN(CCN(C)C)CC2)CS1(=O)=O (centres undefined),/,/,18%,/
O=C(CCc1ccccc1)NNC(=O)COc1ccc(Br)cc1,7%,11µM*,11%,4%
CCCS(=O)(=O)NC(=O)C1(C)CCCN(C(=O)c2ccccc2OC(F)(F)F)C1 (centres undefined),/,/,6%,/
COc1cc(/C=N/NC(=O)C2CC(=O)N(c3ccc(C)cc3)C2)cc(OC)c1OC (centres undefined),-23%,-8%,3%,12%
Cc1ccc(C(=O)OCC(=O)Nc2cccc(S(=O)(=O)NC3=NCCCCC3)c2)c(C)c1,-25%,?,13%,12%
CC1Sc2ccc(S(=O)(=O)N3CCN(c4ccccc4)CC3)cc2NC1=O (centres undefined),-10%,?,-4%,?
CCN(CC)CCNC(=O)CCc1c(C)nc2c(c(C)nn2-c2ccc(C)c(C)c2)c1C,13µM*,7.1µM*,-9%,23%
CC1(C(=O)Nc2cccc(-n3cnnn3)c2)Cc2ccccc2C(=O)O1 (centres undefined),/,-2%,-12%,/
N#Cc1cnn(-c2cccc(Cl)c2)c1-n1cccc1,12%,4%,-5%,5%
Cc1nc2c(-c3ccc(F)cc3)c(C)nn2c(C)c1CCC(=O)Nc1ccccc1F,?,-14%,3%,9.3µM*
COCC(C)n1c(SC(C)C(=O)NC2CCCCC2C)nc2ccccc2c1=O (centres undefined),?,12%,1%,?
COc1ccccc1C(CNC(=O)c1ccc(-c2ccccc2Cl)o1)N1CCCC1 (centres undefined),15µM*,?,-28%,10µM*
CCCCC(CC)CNC(=O)C(Cc1ccccc1)NS(=O)(=O)c1ccc2c(c1)CCC(=O)N2 (centres undefined),?,?,17%,12µM*
CC1(C(=O)NS(=O)(=O)c2ccc(F)cc2F)CCN1C(=O)Cc1ccc(Cl)cc1Cl (centres undefined),/,/,-10%,/
CCCCN(CCO)c1ncnc2sc(-c3ccccc3)cc12,/,18µM*,12%,-3%
CCOc1ccccc1C(=O)N/N=C/c1coc2ccc(Cl)cc2c1=O,1%,?,12%,?
CN(C)CCNc1nc2sc3c(c2c(=O)n1-c1ccc(F)cc1)CCCCC3,10µM*,?,-12%,?
O=C(O)c1cn(-c2ccccc2)nc1-c1ccc(Cl)cc1,/,/,11%,/
Cc1c(CCC(=O)NC2CC2)c(=O)oc2cc(O)ccc12,?,-92%,15%,?
Cc1cccc(NC(=O)CCS(=O)(=O)c2ccc3c(c2)oc(=O)n3C)c1,5%,9%,4%,8.3µM*
COc1ccc(C(=O)C2CCCN(Cc3ccc(C)s3)C2)c(OC)c1 (centres undefined),-14%,?,?,-7%
CC(NC(=O)C1CCCN1C(=O)OCc1ccccc1)c1ccccc1 (centres undefined),-1%,12%,-4%,?
O=C(Nc1ccc(N2CCOCC2)c(S(=O)(=O)Nc2ccccc2Cl)c1)c1ccccc1,10µM*,?,-5%,?
O=C(NCc1ccccc1)Nc1cccn(Cc2ccccc2)c1=O,-6%,?,18%,8%
SMILES,Pf growth 48h,HCV inhibitor,AMA1-RON2 inh,Pf growth 96h
Cc1nc(N2CCN(Cc3ccc4c(c3)OCO4)CC2)c2cc(-c3ccccc3)sc2n1,12µM*,?,?,?
COc1ccc(Cl)cc1C(=O)Nc1ccccc1N1CCN(C(=O)C(C)C)CC1,5.9µM*,?,16%,5.2µM*
CN(C)CCN(C(=O)CCS(=O)(=O)c1ccccc1)c1nc2c(F)cccc2s1,25%,9%,11%,2.6µM*
CC(C)Cn1c(N)c(C(=O)NCC2CCCO2)c2nc3ccccc3nc21 (centres undefined),?,?,49%,?
N#CC[C@H](Cc1ccccc1)N1CCN(CCc2ccccc2)CCC1=O,-45%,21%,-3%,3.7µM*
Cc1csc(SCC(=O)Nc2cc(C(C)(C)C)nn2-c2ccccc2)n1,7.4µM*,?,-7%,?
CCOC(=O)C1CCN(c2c(NCc3ccc(C(=O)NC4CCCC4)cc3)c(=O)c2=O)CC1,/,?,4%,?
COc1cc(C(=O)Nc2ccc3c(c2)OCCO3)ccc1OC(F)F,14%,?,8%,?
CCOC(=O)N1CCN(C(=O)/C(=C/c2ccc(F)cc2)NC(=O)c2ccccc2)CC1,-24%,10%,4%,3.3µM*
Cc1cccc(-c2nc(C#N)c(NC3CCCCC3)o2)c1,64%,?,-2%,4.7µM*
COc1ccc2[nH]c3c(N4CC(C)OC(C)C4)ncnc3c2c1 (centres undefined),/,-22%,2%,?
N/C(=N\OC(=O)c1ccccc1Cl)c1ccc(Cl)cc1,214%,18%,33%,37%
CN(C)CCNc1nc2sc3c(c2c(=O)n1Cc1ccccc1)CCCCC3,?,11µM*,1%,?
COc1ccc(C2CC(c3ccc(Cl)cc3)Nc3nc(NC(=O)c4ccco4)nn32)cc1 (centres undefined),9.3µM*,-21%,2%,13%
COC(=O)C1=C(c2cccc(OCc3ccccc3)c2)C[C@@H]2CC[C@H]1N2C(=O)NCc1cccc(F)c1,8.3µM*,-26%,-7%,?
O=C(CCOc1ccccc1)Nc1ccnn1C1CCN(C(=O)CCC(F)(F)F)CC1,?,13%,1%,12µM*
COc1ccc(-n2c(=O)c(CCC(=O)N(C)Cc3cccs3)nc3ccccc32)cc1,13µM*,?,-1%,?
COc1ccc(C(CNC(=O)c2ccc(-c3ccccc3Cl)o2)N2CCOCC2)cc1 (centres undefined),15µM*,?,-23%,?
COc1ccc2oc(=O)cc(-c3cc4cccc(OC)c4o3)c2c1,25%,-8%,-7%,25%
CC[C@H](CO)Oc1cc(NCc2ccc(Cl)c(Cl)c2)c2ncn(C(C)C)c2c1,/,11µM*,?,/
COC1=CC(=O)OC(c2ccc(C(F)(F)F)cc2)C1 (centres undefined),/,/,-9%,/
CCN(C(=O)CSc1nc2cc(S(=O)(=O)N(CC)CC)ccc2o1)C1CCS(=O)(=O)C1 (centres undefined),?,?,4%,?
CCOc1cc2c(cc1OCC)-n1cccc1C(c1c(O)cccc1OC)NC2 (centres undefined),13µM*,?,?,-28%
Cc1ccc2cc(CCNC(=O)c3ccc(S(=O)(=O)N4CCCCC4)cc3)c(=O)[nH]c2c1,?,?,-2%,?
O=C(/C=C/c1ccccc1)N1CCOCC1,18%,13%,-6%,3.3µM*
